Screening results: PubChem, National Center for Advancing Translational Sciences (NCATS)
ATXN2 expr inh: reduces ATXN2 reporter expression in HEK-293 cells; HEK-293 ATXN2-luciferase reporter, luminescence, 24 h; Potency, µM (doses to about 57 µM), for inactives: top-dose activity change, negative = inhibition, most hits filed as inhibitors; actives 0.72% (n = 360,000); AID 1745845; further: on the % scale 0 is the no-effect control and ±100 the full control effect; nearly all actives have a fitted effect of over 55% in size
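qHTS (up to 57 uM final) was run with 24 h compound exposure of reporter cells at 37 °C. Each well was multiplexed: SteadyGlo luminescence measured ATXN2-luciferase expression after a fluorogenic Gly-Phe-AFC viability readout (25 uM final).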
DT40 TDP1 no CPT: qHTS for Inhibitors of human tyrosyl-DNA phosphodiesterase 1 (TDP1): qHTS in cells in absence of CPT. DT40 Tdp1-/- hTDP1 cells, no CPT, ATP luminescence, 48 h. Potency, µM (doses to about 46.2 µM), for inactives: at the highest dose activity change, negative = growth inhibition, actives largely listed as inhibitors. actives 15% (n = 420,000). AID 686978, 2013; further: on the % scale 0 is the no-effect control and ±100 the full control effect; nearly all actives have a fitted effect of over 55% in size
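Compound effects on proliferation are scored in DT40 Tdp1-/-;hTDP1 cells in the absence of CPT. ATP levels (CellTiter-Glo luminescence) are recorded after a ≥48 hr, 37 °C incubation.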
TDP1 cell CPT: DT40-hTDP1 cell growth loss with CPT; chicken DT40 Tdp1-/-;hTDP1 cells + 20 nM CPT, ATP luminescence, 48 h; Potency, µM (top dose mostly 46.2 µM), for inactives: at the highest dose activity change, negative = growth inhibition, most hits filed as inhibitors; actives 12% (n = 420,000); further: on the % scale 0 is the no-effect control and ±100 the full control effect; nearly all actives have a fitted effect of over 55% in size
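Chicken DT40 Tdp1-/- cells stably complemented with human TDP1 were seeded at 400 cells/well in medium containing 20 nM camptothecin, exposed to pin-transferred compounds, and grown at 37 °C for at least 48 hr. Viability was read as ATP luminescence.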
ATXN viability: reduces viability in counter-screen for ATXN expression inhibitors. S2 cells (HEK-293 line with an ATXN2-luciferase reporter) viability, CellTiter-Fluor protease fluorescence, 24 h. Potency, µM (series often up to 56.7 µM), usual class: cytotoxic. actives 0.49% (n = 400,000); further: nearly all actives have a fitted effect of over 40% in size
TGFb SMAD3 inh: blocks TGF-b signaling; HepG2 CAGA-GFP TGF-b/SMAD3 reporter, GFP fluorescence, 18 h; TGF-beta stimulated, 500 pg/mL final; Potency, µM (doses to about 46.1 µM), for inactives: top-dose activity, negative = inhibition, most hits filed as inhibitors; actives 1.2% (n = 410,000); AID 588855; further: on the % scale 0 is the no-effect control and ±100 the full control effect; nearly all actives have a fitted effect of over 65% in size
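HEPG2 CAGA-GFP cells (1000/well, DMEM with 1% FBS) were pre-incubated 2 h at 37 degrees C, given compound by pin tool, then stimulated with TGF-beta at 500 pg/mL final for 18 h before per-cell GFP fluorescence imaging.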
HepG2 tox: counter-screen for TGF-b inhibitors: cytotoxicity in HepG2 cells. actives 0.76% (n = 410,000). HepG2 CAGA-GFP viability, ATP luminescence, 18 h. Potency, µM (series often up to 46.1 µM), for the others: at the highest dose activity change, negative = cytotoxicity, most hits filed as cytotoxic
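CellTiter-Glo luminescence gave cytotoxicity after 18 hours at 37 degrees C. The cells were HepG2 CAGA-GFP in 1% FBS DMEM, stimulated with 500 pg/mL TGF-beta after compound addition. %Activity was normalised to no-cell wells (complete cell-killing) and DMSO (no toxicity), and curves were fitted and classified.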
* = called active by the depositor; i = inactive; ? = inconclusive; · = not tested or not shown. Rows were chosen to be rich in hits. Some 17% of all compounds tested hit in one or more screens of this group. The call rests on the fitted dose curve; in most records, active means well fitted curve in the direction sought with a large enough effect; inconclusive means small, poorly fitted or top-dose-only effect, or another doubt; inactive means no such curve, though single readings can be large; an effect the other way counts as inactive or inconclusive. Potency means the concentration at half of the fitted maximal effect.

SMILES	ATXN2 expr inh	DT40 TDP1 no CPT	TDP1 cell CPT	ATXN viability	TGFb SMAD3 inh	HepG2 tox
Cc1ccc(NC(=O)c2cncc(Br)c2)nc1	0.4%	6.3%	-8.7%	i	-0.3%	2.6%
CCOC(=O)C1(Cc2ccc(Cl)cc2)CCN(C(=O)CCc2ccncc2)CC1	-35.4%	13µM*	-18.1%	i	-15.4%	-4.5%
CN1CCN(C(=O)c2ccc3c(c2)N(Cc2ccccc2)CCS3)CC1	-27.9%	?	?	i	2.2%	-24.3%
CN(C)CCN(Cc1ccccc1)C(c1cc2ccccc2o1)c1nnnn1C(C)(C)C (stereo unspecified)	-14.2%	?	16.4µM*	?	·	·
COc1cc(CN2CCCN(C)CC2)cc([N+](=O)[O-])c1O	-4.0%	-8.0%	15.3%	i	-2.9%	-0.3%
O=C1/C(=C\c2cccc(O)c2)SC(=S)N1Cc1ccccc1	·	?	?	i	?	-49.3%
CC1CCN(c2nc(-c3cccnc3)nc3scc(-c4ccccc4)c23)CC1	7.8%	-16.9%	?	i	1.2%	-11.6%
Cc1onc(-c2c(Cl)cccc2Cl)c1C(=O)N[C@H]1C(=O)N2[C@H]1SC(C)(C)[C@H]2C(=O)O	·	·	·	i	·	·
CC(C)c1csc(CN2CCC(n3nccc3NC(=O)Cc3ccccc3)CC2)n1	-0.2%	25.9µM*	?	i	-1.9%	0.0%
CC(=O)Oc1oc(-c2ccccc2)nc1C=Nc1ccc(N(C)C)cc1	-3.3%	?	?	i	0.0%	-22.3%
CCOc1ccc(CNC(=O)C2CCCN(c3nn4cc(-c5ccc(F)cc5)nc4s3)C2)cc1 (stereo unspecified)	·	23.1µM*	20.6µM*	·	?	0.4%
CCOc1ccc(C(=O)CCC(=O)N2CCN(c3ccccc3O)CC2)cc1	-15.3%	?	?	i	-1.7%	2.51µM*
COCCNC(=O)C(=O)NCC1OCCN1S(=O)(=O)c1ccc(C)cc1 (stereo unspecified)	-6.7%	5.1%	-4.6%	i	?	-5.6%
CCOc1ccc(-c2c(C)n([O-])c3c([n+]2=O)CCCCC3)cc1	-4.6%	8.6%	-11.3%	i	3.1%	2.6%
CCOc1ccc(N2C(=O)/C(=C\c3ccc(O)c(OC)c3)S(=O)(=O)C2c2cccc([N+](=O)[O-])c2)cc1 (stereo unspecified)	·	?	18.4µM*	i	0.7%	3.3%
c1csc(CNc2nc(NCC3CCCCC3)c3sccc3n2)c1	?	9.2µM*	5.8µM*	?	?	-109.4%
Fc1ccccc1/C=N/Nc1nc2ccccc2o1	9.4%	-1.9%	?	i	-0.5%	-3.4%
CCOc1ccc(CNC(=O)c2cc3cc(S(=O)(=O)N4CCCCC4)ccc3n2C)cc1	·	16.4µM*	18.4µM*	·	-17.9%	-14.9%
CCn1c(SC)nnc1-c1sc2cc(Cl)ccc2c1Cl	0.8%	?	16.4µM*	i	-28.7%	-2.2%
O=C(CN1c2ccccc2Sc2ccccc21)NNC(=O)Nc1ccc(Cl)c(Cl)c1	-10.4%	-46.3%	-0.4%	i	?	12.6µM*
Cc1ccccc1C(=O)Nc1cccc(OCc2cc(=O)n3c(C)csc3n2)c1	2.1%	-13.1%	-1.9%	i	4.4%	0.7%
Cn1c2c(c(=O)n(C)c1=O)C1(C(=O)Nc3ccccc31)C(C#N)=C(N)O2 (stereo unspecified)	10.5%	?	14.6µM*	i	-18.1%	-7.5%
C[C@@H]1C(c2ccccc2)=NN(c2ccccc2)[C@H]1C(=O)N1CCOC1=O	10.7%	?	?	i	6.1%	0.0%
